Results on 15 sequences are retold here after paper PMC3218832.

Common to all, as to assay: protein binding microarray; high values mean tight binding
Conditions in all cases: dsDNA, one strand shown

The target of experiment [1] is RELARELA (p65 homodimer) (Homo sapiens, UniProt Q04206 1-307).
The target of experiment [2] is p50p50 homodimer (Homo sapiens, UniProt P19838 7-356).
The target of experiment [3] is T1, p52p52 homodimer (Homo sapiens, UniProt Q00653 4-332).
T1 sequence: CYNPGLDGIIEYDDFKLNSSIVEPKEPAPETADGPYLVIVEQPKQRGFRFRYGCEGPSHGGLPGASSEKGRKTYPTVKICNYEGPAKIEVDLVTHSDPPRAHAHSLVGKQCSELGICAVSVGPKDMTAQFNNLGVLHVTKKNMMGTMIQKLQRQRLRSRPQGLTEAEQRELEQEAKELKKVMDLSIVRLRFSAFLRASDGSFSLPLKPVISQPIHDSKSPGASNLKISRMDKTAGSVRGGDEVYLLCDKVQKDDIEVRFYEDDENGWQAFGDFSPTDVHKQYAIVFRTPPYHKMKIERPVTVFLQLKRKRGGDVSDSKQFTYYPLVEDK

The target of experiment [4] is RELA (p65) subunit of heterodimer;p50 subunit (Homo sapiens;Homo sapiens, UniProt Q04206;P19838 1-307;7-356).
The target of experiment [5] is RELA (p65) subunit of heterodimer;p52 subunit (Homo sapiens;Homo sapiens, UniProt Q04206;Q00653 1-307;4-332).
The target in experiment [6] is RELB subunit;p50 subunit (Homo sapiens;Homo sapiens, UniProt Q01201;P19838 120-401;7-356).
For experiment [7], the target named is T2, RELB subunit;p52 subunit (Homo sapiens;Homo sapiens, UniProt Q01201;Q00653 120-401;4-332).
T2 sequence 1: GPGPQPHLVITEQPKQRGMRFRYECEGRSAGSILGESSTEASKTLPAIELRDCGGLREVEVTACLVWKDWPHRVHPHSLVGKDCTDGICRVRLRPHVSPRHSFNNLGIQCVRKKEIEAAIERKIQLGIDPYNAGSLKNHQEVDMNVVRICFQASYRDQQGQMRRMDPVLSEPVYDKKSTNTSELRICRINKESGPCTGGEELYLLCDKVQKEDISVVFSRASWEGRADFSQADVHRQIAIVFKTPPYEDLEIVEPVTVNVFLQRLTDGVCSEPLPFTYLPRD
T2 sequence 2: T1 sequence

In experiment [8] the target is C-Rel subunit;p50 subunit (Homo sapiens;Homo sapiens, UniProt Q04864;P19838 1-285;7-356).
Experiment [9] addresses T3, C-Rel subunit;p52 subunit (Homo sapiens;Homo sapiens, UniProt Q04864;Q00653 1-285;4-332).
T3 sequence 1: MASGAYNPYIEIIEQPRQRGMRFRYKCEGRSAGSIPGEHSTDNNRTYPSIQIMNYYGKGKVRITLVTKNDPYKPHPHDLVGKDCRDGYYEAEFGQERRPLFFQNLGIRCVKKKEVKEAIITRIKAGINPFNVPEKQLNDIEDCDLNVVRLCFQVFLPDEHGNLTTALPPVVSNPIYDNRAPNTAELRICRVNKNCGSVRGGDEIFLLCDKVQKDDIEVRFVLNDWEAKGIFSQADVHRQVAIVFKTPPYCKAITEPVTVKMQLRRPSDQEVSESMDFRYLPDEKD
T3 sequence 2: T1 sequence

Chain of p50p50 homodimer (P19838 7-356): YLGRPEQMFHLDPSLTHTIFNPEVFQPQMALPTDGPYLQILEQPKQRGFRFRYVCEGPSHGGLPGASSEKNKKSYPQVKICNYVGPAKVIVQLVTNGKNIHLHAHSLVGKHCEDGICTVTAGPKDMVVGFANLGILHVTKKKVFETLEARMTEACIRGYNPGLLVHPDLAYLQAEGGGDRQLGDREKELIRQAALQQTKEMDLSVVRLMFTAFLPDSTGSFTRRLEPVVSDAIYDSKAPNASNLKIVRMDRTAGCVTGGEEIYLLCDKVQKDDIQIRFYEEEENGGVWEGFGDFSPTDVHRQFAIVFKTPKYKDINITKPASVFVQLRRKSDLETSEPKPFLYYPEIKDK
Chain of RELA (p65) subunit of heterodimer;p50 subunit (Q04206 1-307, chain 1 of 2): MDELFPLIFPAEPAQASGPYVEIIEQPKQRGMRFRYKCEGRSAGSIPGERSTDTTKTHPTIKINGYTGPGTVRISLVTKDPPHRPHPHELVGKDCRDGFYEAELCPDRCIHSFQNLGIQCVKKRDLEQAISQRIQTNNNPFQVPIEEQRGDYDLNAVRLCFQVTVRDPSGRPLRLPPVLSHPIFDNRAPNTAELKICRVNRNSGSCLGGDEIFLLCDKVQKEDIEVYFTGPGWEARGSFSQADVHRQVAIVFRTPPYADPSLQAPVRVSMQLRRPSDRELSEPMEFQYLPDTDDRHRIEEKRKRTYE
Chain of RELA (p65) subunit of heterodimer;p50 subunit (P19838 7-356, chain 2 of 2): as the sequence (P19838 7-356) above
Chain of RELARELA (p65 homodimer) (Q04206 1-307): as the sequence (Q04206 1-307, chain 1 of 2) above

In the case of AAGAGAGTCCT, the binding signal is 0.889 z-score in [1]; -0.892 z-score in [2]; -0.435 z-score in experiment [3]; -0.32 z-score in experiment [4]; -0.676 z-score in [5]; -0.818 z-score in experiment [6]. Besides, the binding signal in experiment [7] was -0.673 z-score; in experiment [8] it was -0.59 z-score; in experiment [9] it was -0.442 z-score.
For GAGTGTACCCC, the binding signal in [1] is 0.11 z-score; in experiment [2], -0.176 z-score; in experiment [3], -0.057 z-score; in experiment [4] it was 0.0359 z-score; in experiment [5], 0.0373 z-score; in experiment [6] it was 0.15 z-score. The binding signal in [7] stood at 0.337 z-score; in experiment [8] it was 0.0895 z-score; in experiment [9], 0.24 z-score.
Consider CAAATCTCCCT, for which the binding signal in [1] is 0.0987 z-score; in [2], 1.24 z-score; in [3] it was 0.832 z-score; in [4] it was 1.06 z-score; in [5], 1.05 z-score; in experiment [6], 1.35 z-score. For the same sequence, the figures for the binding signal in experiment [7], in experiment [8] and in experiment [9] were 1.4 z-score, 0.664 z-score and 1.06 z-score, respectively.
Turning to GGAGGTACCCT, the binding signal is -0.125 z-score in [1]; 0.0465 z-score in [2]; -0.0665 z-score in experiment [3]; 0.0938 z-score in [4]; 0.0265 z-score in experiment [5]; 0.0938 z-score in experiment [6]. Further, the binding signal in experiment [7] is -0.25 z-score; in [8], -0.0429 z-score; in experiment [9] it was 0.0544 z-score.
Regarding GAAGAAGCCCT, the binding signal in [1] was -0.988 z-score; in [2] it was -1.65 z-score; in [3], -0.651 z-score; in [4], -0.934 z-score; in [5] it was -0.868 z-score; in experiment [6], -1.04 z-score. The binding signal in experiment [7] is -0.801 z-score; in experiment [8], -1.08 z-score; in experiment [9] it was -0.998 z-score.
On to AGATACCCCCT, for which the binding signal was determined as 0.103 z-score in [1]; 1.43 z-score in experiment [2]; 1.19 z-score in experiment [3]; 1.36 z-score in [4]; 1.5 z-score in experiment [5]; 1.38 z-score in [6]. Moreover, the values for the binding signal in [7], in experiment [8] and in [9] were 1.84 z-score, 1.13 z-score and 1.24 z-score, respectively.
Consider CAGGAACTCCC, for which the binding signal in experiment [1] was found to be 1.07 z-score; in [2], 0.648 z-score; in experiment [3], 0.144 z-score; in experiment [4] it was 0.636 z-score; in experiment [5] it was 0.288 z-score; in [6], 0.322 z-score. Besides, the binding signal in experiment [7] is 0.116 z-score; in experiment [8], 0.424 z-score; in [9], 0.208 z-score.
For AAATAATTCCT, the binding signal was 0.497 z-score in experiment [1]; -0.505 z-score in experiment [2]; -0.44 z-score in [3]; -0.41 z-score in [4]; -0.399 z-score in experiment [5]; -0.654 z-score in [6]. The results for the binding signal in experiment [7], in experiment [8] and in [9] were -0.671 z-score, 0.179 z-score and -0.124 z-score, respectively.
In the case of AAAGATGTCCC, the binding signal was 0.336 z-score in experiment [1]; 0.646 z-score in experiment [2]; 0.345 z-score in experiment [3]; 0.492 z-score in [4]; 0.185 z-score in experiment [5]; 0.741 z-score in experiment [6]. The binding signal in experiment [7] is 0.487 z-score; in experiment [8], 0.497 z-score; in [9], -0.0919 z-score.
For AAATATCTCCC, the binding signal was 0.144 z-score in experiment [1]; 0.445 z-score in experiment [2]; 0.105 z-score in [3]; 0.12 z-score in [4]; -0.105 z-score in [5]; 0.365 z-score in [6]. In addition, the binding signal is 0.153 z-score in [7], -0.0256 z-score in experiment [8] and -0.0762 z-score in experiment [9].
Regarding GGAAATGTCCC, the binding signal in experiment [1] came out at 1.93 z-score; in experiment [2] it was 0.902 z-score; in experiment [3] it was 1.14 z-score; in experiment [4], 1.27 z-score; in [5], 1.05 z-score; in experiment [6] it was 0.938 z-score. Moreover, the binding signal was determined as 0.986 z-score in [7], 0.9 z-score in [8] and 0.975 z-score in [9].
As to CAATTACCCCT, the binding signal came out at 0.378 z-score in [1]; 1.06 z-score in [2]; 0.863 z-score in experiment [3]; 0.727 z-score in experiment [4]; 1.01 z-score in experiment [5]; 0.941 z-score in [6]. Besides, the binding signal in experiment [7] came to 1.38 z-score; in experiment [8] it was 0.652 z-score; in [9], 0.899 z-score.
On to AGGAGCGCCCC, for which the binding signal was -0.227 z-score in experiment [1]; -0.229 z-score in experiment [2]; 0.018 z-score in [3]; 0.186 z-score in [4]; 0.348 z-score in [5]; -0.0805 z-score in experiment [6]. Besides, the figures for the binding signal in experiment [7], in experiment [8] and in experiment [9] were 0.162 z-score, 0.0948 z-score and 0.277 z-score, respectively.
As to CAATGGTTCCT, the binding signal in [1] is 0.0242 z-score; in experiment [2] it was -1.26 z-score; in experiment [3], -0.536 z-score; in experiment [4], -0.894 z-score; in experiment [5], -0.883 z-score; in [6], -0.727 z-score. Further, the binding signal in experiment [7] was -0.56 z-score; in experiment [8] it was -0.994 z-score; in experiment [9], -0.857 z-score.
Turning to CAATTCCCCCC, the binding signal in [1] turned out to be 1.09 z-score; in experiment [2] it was 1.66 z-score; in [3], 1.93 z-score; in experiment [4], 2.3 z-score; in experiment [5], 1.94 z-score; in experiment [6], 2.19 z-score. In addition, the figures for the binding signal in experiment [7], in experiment [8] and in [9] were 2.34 z-score, 1.94 z-score and 1.85 z-score, respectively.
